Experimental findings from PubChem BioAssay AID1347416 (National Center for Advancing Translational Sciences (NCATS), 2020) are described below.

Among all 4,100 compounds or so, about 1,600 (39%) were called active. Another 25% or so got no clear call; they are omitted. Calls follow the shape of the dose curve; as a rule, active = well fitted inhibition curve with a large enough effect; inconclusive = small, poorly fitted or top-dose-only effect; inactive = no such curve, though single readings can be large or run the other way. This is one part of the list.
Potency is read from the fitted curve at half-maximal effect.

The assay is described as follows: qHTS Validation assay for Inhibitors of Plasmodium falciparum Dd2 growth in vitro. Also: nearly all actives have a fitted effect of over 70% in size. As to conditions: P. falciparum Dd2 in RBCs, SYBR Green growth, 72 h; series mostly up to 28.7 µM. The method, boiled down: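 P. falciparum Dd2-infected red blood cells (2.5% hematocrit, 0.3% parasitemia) grown 72 h at 37 °C under 5% O2 with compounds in a titration, 29 uM to 0.5 nM final. Growth read as SYBR Green-1 fluorescence after ~16 h lysis; artesunate 300 nM as positive control.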
(In general: In qHTS, concentration-response curves come from the screen itself.)
As to `CCOC(=O)c1nnn(-c2nonc2N)c1-c1ccc(Br)cc1`, the Potency was 2.66 µM (active).
Under `O=C(c1cccc2[nH]ccc12)N1CCCC(n2cc(-c3nc(C4CC4)no3)nn2)C1` (stereo not drawn) stands “inactive”; under `CCOC(=O)c1nnn(-c2nonc2N)c1-c1ccc(Cl)cc1`, 5.31 µM (active); under `CCOC(=O)c1nnn(-c2nonc2N)c1-c1ccc(OC)cc1`, 5.31 µM (active).
In the case of `CCOC(=O)c1nnn(-c2nonc2N)c1-c1ccc(C)cc1` it was 5.31 µM (active).
On to `c1ccc(Nc2cc3c(cn2)CN(Cc2ccsc2)CCN3)cc1`, for which the Potency was 13.7 µM (active).
On to `FC(F)(F)c1cnc(N2CCCN(C(=S)Nc3ccccc3)CC2)c(Cl)c1`, for which the Potency is 4.73 µM (active).
Under `Cc1ccc(NC(=O)c2cc(C(=O)c3cc(Cl)ccc3O)cn(-c3ccc(C)cc3)c2=O)cc1` stands 0.422 µM (active); under `CCc1ccc(OCC(=O)Nc2ccc(-c3nc4ncccc4o3)cc2)cc1`, “inactive”.
Under `CN(C)c1ccnc(Nc2ccc(O)cc2)c1C#N` stands “inactive”.
Under `Cc1ccc(CN2CCc3nc(C4CC4)nc(-c4ccc(O)cc4)c3CC2)cc1` stands 4.73 µM (active); under `CCc1ccc2c(c1)cc(CN(C(=S)Nc1cccc(C)c1)C1CC1)c1nnnn12`, 3.35 µM (active).
In the case of `O=C(c1cc2cc(Br)ccc2[nH]1)N1CCc2ccccc21`, the Potency result was “inactive”.
In the case of `CC(=O)Nc1ccc(NC2=Nc3ccccc3N3C2=Nc2c(c(C)nn2-c2ccccc2)C3c2ccccc2)cc1` (stereo not drawn) it was 6.68 µM (active); in that of `Fc1ccc(F)c(Nc2c3c(nc4ccc(Cl)cc24)CCC3)c1`, “inactive”.
Under `S=c1[nH]cc(-c2ccc(Cl)cc2)n1-c1ccccc1` stands “inactive”.
Take `N=c1ccn(Cc2ccc(Cl)c(Cl)c2)cc1`: the Potency is 6.68 µM (active).
For `CCOc1cc2[nH]c(=O)n(Cc3ccc(C(=O)N4CCN(c5cccc(Cl)c5)CC4)cc3)c(=O)c2cc1OCC`, the Potency result is “inactive”.
Turning to `COc1ccc(CN2C[C@H]3CN(Cc4c[nH]c5ccccc45)CCN3C2=O)cc1`, the Potency was 3.85 µM (active).
Under `CCCN(CCC)CC(O)Cn1cc(/C=C/C(=O)c2ccc(C)cc2)c2ccccc21` (stereo not drawn) stands 4.73 µM (active).
As to `COc1ccccc1NC(=O)N1CCOc2ccc(CN3CCc4ccccc4C3)cc2C1`, the Potency is 2.37 µM (active).
Turning to `Cc1cccc(NC(=O)CCN2CCN(c3ccccc3F)CC2)c1`, the Potency entry was “inactive”.
Under `O=C(Nc1ccsc1C(=O)NC1CCCCC1)c1ccc(F)cc1` stands 6.68 µM (active); under `COc1ccc(C2c3[nH]c4ccccc4c3C[C@H]3C(=O)N(C4CCN(Cc5ccccc5)CC4)CC(=O)N23)cc1OC` (stereo partly drawn), 2.99 µM (active); under `Cc1cc(N)c2cc(NC(=O)/C=C/c3ccccc3Cl)ccc2n1`, 1.88 µM (active).
Turning to `Cc1ccc(NC(=O)c2cc3n(n2)CC(c2ccc(Cl)cc2)OC3)cc1` (stereo not drawn), the Potency result is “inactive”.
In the case of `Cc1nc(C)c(C(=O)N2CC(Oc3ccc(-c4noc(-c5ccccc5)n4)cc3)C2)s1` it was “inactive”; in that of `CC1=C[C@@H](CNC(=O)c2cnccn2)[C@H](C(C)C)C[C@H]1Cc1nc2ccc(F)cc2[nH]1`, “inactive”.
For `COc1ccc(OC)c(CCNC(=O)c2nc(-c3ccc(Cl)cc3)n3c2CCCCC3)c1`, the Potency entry was “inactive”.
Take `CC(C)c1noc(-c2cccn3c(CNC(=O)c4cccc(Cl)c4)nnc23)n1`: the Potency entry was “inactive”.
In the case of `Nc1nc(-c2ccccn2)nc(N)c1Cc1ccc(Cl)cc1Cl` it was 7.5 µM (active).
Take `CC[C@@]1(O)CCN(C(=O)c2cccc(-c3cccc(OC)c3)c2)C[C@H]1O`: the Potency result was “inactive”.
In the case of `CCCc1c(C)[nH]c2ccccc2c1=O` it was 7.5 µM (active); in that of `O=C(NC(c1ccccc1)c1cc(Cl)c2cccnc2c1O)c1cccnc1` (stereo not drawn), 7.5 µM (active); in that of `CCOC(=O)c1c(NC(=O)CSc2nc3ccccc3c(=O)n2-c2ccccc2)sc(C(C)=O)c1C`, 13.3 µM (active).
In the case of `COc1ccc(CCN(C)C(=O)CC(c2cccc(F)c2)c2cn(C)c3ccccc23)cc1OC` (stereo not drawn) it was 8.41 µM (active); in that of `CCN(CC)c1ccc2oc(=O)c(C)nc2c1`, 6.68 µM (active); in that of `CC1(C)C(=O)N(Cc2ccccc2)[C@H]2CN(CC3CCOCC3)C[C@@H]2[S+]1(=O)[O-]`, “inactive”.
Consider `COc1ccc(C2=C(C(C)=O)Sc3nnc(-c4ccc(Cl)cc4)n3N2C(C)=O)cc1OC`, for which the Potency was 3.76 µM (active).
In the case of `COCCCNC(=O)CCN(CCC(C)C)C(=O)c1cc(C)oc1C`, the Potency entry was “inactive”.
In the case of `OC(CNC1CCCCCC1)COc1cccc2ccccc12` (stereo not drawn) it was 1.88 µM (active); in that of `COc1cc(Cl)c(NC2=CC(=O)C(=O)c3ccccc32)c(OC)c1`, 1.68 µM (active); in that of `CCCSc1ccc([C@H]2N[C@@](Cc3ccccc3)(C(=O)OC)[C@H]3C(=O)N(CC)C(=O)[C@@H]23)cc1`, 5.31 µM (active).
Under `COc1ccc(C)cc1-n1c(-c2ccc(Cl)cc2)cc2c1CC(C)(C)CC2=O` stands 2.99 µM (active); under `COc1ccc(NC(=O)c2cc3n(n2)CC(c2ccc(Cl)cc2)OC3)cc1Cl` (stereo not drawn), “inactive”; under `COC1CCOC2(CCN(C(=O)CCn3nc(C)cc3C)CC2)C1` (stereo not drawn), “inactive”.
Regarding `COc1ccc(Cl)cc1NC(=O)c1cc(C)nc2c1c(C)nn2-c1ccccc1`, the Potency entry is “inactive”.
In the case of `CC(C)(C)n1nnnc1C(c1cccnc1)N(Cc1ccccc1)Cc1ccco1` (stereo not drawn) it was 5.31 µM (active); in that of `Cc1ccc(N(Cc2cccs2)C(=O)C(C)Oc2ccc(Cl)c(C)c2)cc1` (stereo not drawn), 7.5 µM (active).
For `CCCc1cc(=O)oc2cc(C)cc(OCC(=O)NC3CC3)c12`, the Potency is 4.73 µM (active).
As to `Clc1cnccc1CN1CC(CNc2ccccc2)C2(C1)CN(c1ccccc1)C2` (stereo not drawn), the Potency is 13.7 µM (active).
Under `COc1nc2ccccc2nc1CCC(=O)N[C@H]1COC[C@H]1Cc1cc(C)no1` stands “inactive”; under `COc1cccc(NC(=O)Cn2cccc2-c2nc(-c3ccc(OC)c(F)c3)no2)c1`, 6.68 µM (active).
In the case of `O=S(=O)(c1ccc(F)cc1)N1CCN(C(=S)NCC2CCCO2)CC1` (stereo not drawn) it was 6.68 µM (active).
For `CC(=O)c1cccc(NC(=O)[C@H]2O[C@@H]3OC(C)(C)O[C@@H]3[C@H]3OC(C)(C)O[C@H]32)c1`, the Potency result is “inactive”.
On to `CCN1CCN(c2cc(C)c3cc(NC(=O)c4cc(OC)cc(OC)c4)ccc3n2)CC1`, for which the Potency was 3.35 µM (active).
In the case of `COc1ccc(-n2nc3ccc(N)cc3n2)cc1Cl` it was “inactive”; in that of `c1ccc([C@H]2CN3CCSC3=N2)cc1`, “inactive”.
